# Experimental data: publication PMC5540273 (PLoS ONE, 2017)
# Tests used:
# Details in all cases: concentration: 1 μM, replicates: in singlicate; n = 1
# WNK4 = system: WNK4
# YANK1 = system: T1, YANK1
# T1 construct: gene STK32A
# YANK2 = system: T2, YANK2
# T2 construct: gene STK32B
# YANK3 = system: T3, YANK3
# T3 construct: gene STK32C
# YES = system: T4, YES
# T4 construct: gene YES1
# YSK1 = system: T5, YSK1
# T5 construct: gene STK25
# YSK4 = system: T6, YSK4
# T6 construct: gene MAP3K19
# ZAK = system: ZAK
# ZAP70 = system: ZAP70
# p38-alpha = system: T7, p38-alpha
# T7 construct: gene MAPK14
# 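Also: KINOMEscan kinase panel screen.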
structure (smiles),measurement,setting,value
C[C@H]1CC[C@@H](C(=O)Nc2ccccc2)CN1c1cc(-c2ccc3c(N)n[nH]c3c2)nc(N)n1 [GSK2283293],%Inh,WNK4,28%
same,%Inh,YANK1,13%
same,%Inh,YANK2,0%
same,%Inh,YANK3,4%
same,%Inh,YES,10%
same,%Inh,YSK1,0%
same,%Inh,YSK4,16%
same,%Inh,ZAK,2%
same,%Inh,ZAP70,0%
same,%Inh,p38-alpha,0%
Clc1cc(Nc2ncnc3cc[nH]c23)ccc1OCc1ccccn1,%Inh,WNK4,25%
same,%Inh,YANK1,12%
same,%Inh,YANK2,3%
same,%Inh,YANK3,51%
same,%Inh,YES,0%
same,%Inh,YSK1,0%
same,%Inh,YSK4,34%
same,%Inh,ZAK,18%
same,%Inh,ZAP70,0%
same,%Inh,p38-alpha,18%
NC(=O)c1sc(-n2cnc3ccccc32)cc1OCc1ccccc1F [GSK1024306],%Inh,WNK4,0%
same,%Inh,YANK1,0%
same,%Inh,YANK2,0%
same,%Inh,YANK3,0%
same,%Inh,YES,0%
same,%Inh,YSK1,0%
same,%Inh,YSK4,2%
same,%Inh,ZAK,0%
same,%Inh,ZAP70,0%
same,%Inh,p38-alpha,93.4%
Cl.Cl.c1ccc(-c2cc3ccncc3cc2OC2CCNCC2)cc1 [GSK1122999],%Inh,WNK4,28%
same,%Inh,YANK1,20%
same,%Inh,YANK2,0%
same,%Inh,YANK3,0%
same,%Inh,YES,15%
same,%Inh,YSK1,8%
same,%Inh,YSK4,64%
same,%Inh,ZAK,0%
same,%Inh,ZAP70,0%
same,%Inh,p38-alpha,4%
Cl.O=S(=O)(c1cccc(F)c1)c1ccc(Nc2ncnc3cc(Br)sc23)cc1Cl [GSK306886],%Inh,WNK4,0%
same,%Inh,YANK1,0%
same,%Inh,YANK2,0%
same,%Inh,YANK3,0%
same,%Inh,YES,14%
same,%Inh,YSK1,30%
same,%Inh,YSK4,0%
same,%Inh,ZAK,6%
same,%Inh,ZAP70,0%
same,%Inh,p38-alpha,42%
O=c1cc(N2CCOCC2)nc2n(Cc3cccc(Cl)c3)ccn12 [GSK2296823],%Inh,WNK4,0%
same,%Inh,YANK1,0%
same,%Inh,YANK2,0%
same,%Inh,YANK3,18%
same,%Inh,YES,23%
same,%Inh,YSK1,10%
same,%Inh,YSK4,19%
same,%Inh,ZAK,0%
same,%Inh,ZAP70,0%
same,%Inh,p38-alpha,0%
Nc1nc(-c2cccnc2)c(-c2ccnc3ccccc23)s1 [GW684083],%Inh,WNK4,39%
same,%Inh,YANK1,20%
same,%Inh,YANK2,18%
same,%Inh,YANK3,0%
same,%Inh,YES,18%
same,%Inh,YSK1,0%
same,%Inh,YSK4,60%
same,%Inh,ZAK,78%
same,%Inh,ZAP70,0%
same,%Inh,p38-alpha,40%
CN1CCC(n2cnc(-c3ccc(F)cc3)c2-c2ccnc(NC3CCNCC3)n2)CC1 [SB-229482],%Inh,WNK4,0%
same,%Inh,YANK1,0%
same,%Inh,YANK2,2%
same,%Inh,YANK3,1%
same,%Inh,YES,0%
same,%Inh,YSK1,0%
same,%Inh,YSK4,0%
same,%Inh,ZAK,4%
same,%Inh,ZAP70,0%
same,%Inh,p38-alpha,89%
CC(C)(C)OC(=O)NC1CCCN(c2cc(-c3ccc4c(N)n[nH]c4c3)nc(N)n2)C1 (centres unmarked) [GSK2286096],%Inh,WNK4,12%
same,%Inh,YANK1,10%
same,%Inh,YANK2,0%
same,%Inh,YANK3,0%
same,%Inh,YES,1%
same,%Inh,YSK1,2%
same,%Inh,YSK4,20%
same,%Inh,ZAK,0%
same,%Inh,ZAP70,0%
same,%Inh,p38-alpha,0%
Cc1ccc(O)cc1Nc1cc(C(F)(F)F)nc2ccc(-c3ccncc3)cc12 [GW630823],%Inh,WNK4,0%
same,%Inh,YANK1,0%
same,%Inh,YANK2,0%
same,%Inh,YANK3,0%
same,%Inh,YES,23%
same,%Inh,YSK1,0%
same,%Inh,YSK4,0%
same,%Inh,ZAK,10%
same,%Inh,ZAP70,0%
same,%Inh,p38-alpha,8%
Cl.Fc1ccccc1COc1ccc(Nc2ncnc3ccc(-c4nnc(C(F)(F)F)o4)cc23)cc1Cl [GW424170],%Inh,WNK4,0%
same,%Inh,YANK1,3%
same,%Inh,YANK2,0%
same,%Inh,YANK3,3%
same,%Inh,YES,5%
same,%Inh,YSK1,0%
same,%Inh,YSK4,0%
same,%Inh,ZAK,1%
same,%Inh,ZAP70,0%
same,%Inh,p38-alpha,0%
Cc1ccc(NC(=O)c2cccc(C#N)c2)cc1-c1ccc(C(=O)Nc2ccncc2)cc1 [GSK1398463],%Inh,WNK4,3%
same,%Inh,YANK1,14%
same,%Inh,YANK2,0%
same,%Inh,YANK3,11%
same,%Inh,YES,24%
same,%Inh,YSK1,9%
same,%Inh,YSK4,64%
same,%Inh,ZAK,12%
same,%Inh,ZAP70,0%
same,%Inh,p38-alpha,47%
CCn1c(-c2ccncc2)nc2cnccc21 [SB-735216],%Inh,WNK4,22%
same,%Inh,YANK1,0%
same,%Inh,YANK2,4%
same,%Inh,YANK3,7%
same,%Inh,YES,16%
same,%Inh,YSK1,0%
same,%Inh,YSK4,74%
same,%Inh,ZAK,23%
same,%Inh,ZAP70,0%
same,%Inh,p38-alpha,0%
CN1c2ccc(-c3ccc(C(=O)NCCO)cc3)cc2-c2[nH]ncc2S1(=O)=O,%Inh,WNK4,0%
same,%Inh,YANK1,0%
same,%Inh,YANK2,0%
same,%Inh,YANK3,0%
same,%Inh,YES,12%
same,%Inh,YSK1,13%
same,%Inh,YSK4,8%
same,%Inh,ZAK,20%
same,%Inh,ZAP70,0%
same,%Inh,p38-alpha,0%
Clc1cccc(-c2nc(Nc3ccncc3)c3ccccc3n2)c1 [GW873004],%Inh,WNK4,0%
same,%Inh,YANK1,0%
same,%Inh,YANK2,0%
same,%Inh,YANK3,0%
same,%Inh,YES,34%
same,%Inh,YSK1,0%
same,%Inh,YSK4,0%
same,%Inh,ZAK,0%
same,%Inh,ZAP70,0%
same,%Inh,p38-alpha,0%
COC(=O)c1c(-c2ccccc2)c2cc(Cl)ccc2c(=O)n1Cc1ccc(S(C)(=O)=O)cc1,%Inh,WNK4,27%
same,%Inh,YANK1,0%
same,%Inh,YANK2,15%
same,%Inh,YANK3,0%
same,%Inh,YES,0%
same,%Inh,YSK1,0%
same,%Inh,YSK4,2%
same,%Inh,ZAK,5%
same,%Inh,ZAP70,0%
same,%Inh,p38-alpha,17%
COC(=O)c1cccc(NC(=O)NCCNc2ccnc(Nc3ccc(F)cc3)n2)c1 [GSK1379883],%Inh,WNK4,36%
same,%Inh,YANK1,0%
same,%Inh,YANK2,20%
same,%Inh,YANK3,0%
same,%Inh,YES,14%
same,%Inh,YSK1,14%
same,%Inh,YSK4,8%
same,%Inh,ZAK,0%
same,%Inh,ZAP70,0%
same,%Inh,p38-alpha,3%
Fc1cccc(COc2ccc(Nc3ncnc4sc(-c5ccc[nH]5)cc34)cc2Cl)c1 [GW707818],%Inh,WNK4,6%
same,%Inh,YANK1,13%
same,%Inh,YANK2,34%
same,%Inh,YANK3,0%
same,%Inh,YES,1%
same,%Inh,YSK1,0%
same,%Inh,YSK4,8%
same,%Inh,ZAK,0%
same,%Inh,ZAP70,6%
same,%Inh,p38-alpha,44%
COc1cc2c(Nc3cccc(NC(=O)c4ccccc4)c3)ncnc2cc1OCCCN1CCOCC1 [GSK223810],%Inh,WNK4,0%
same,%Inh,YANK1,7%
same,%Inh,YANK2,0%
same,%Inh,YANK3,2%
same,%Inh,YES,15%
same,%Inh,YSK1,12%
same,%Inh,YSK4,36%
same,%Inh,ZAK,0%
same,%Inh,ZAP70,0%
same,%Inh,p38-alpha,81%
Fc1cccc(COc2ccc(Nc3ncnc4nn5ccccc5c34)cc2Cl)c1 [GW689066],%Inh,WNK4,23%
same,%Inh,YANK1,0%
same,%Inh,YANK2,0%
same,%Inh,YANK3,6%
same,%Inh,YES,13%
same,%Inh,YSK1,1%
same,%Inh,YSK4,3%
same,%Inh,ZAK,4%
same,%Inh,ZAP70,0%
same,%Inh,p38-alpha,11%
